The results in this text go back to PubChem BioAssay (Tox21).

Results filed as inconclusive are left out. Calls of active or inactive are those of the source. Unless noted, calls follow the shape of the full dose curve.
% is scaled to controls: 0 for no effect and ±100 for the full control effect; potency is read from the fitted curve at half-maximal effect.

The nature of one assay: Nuclear factor erythroid 2-related factor 2/antioxidant responsive element (Nrf2/ARE) small molecule agonists: qHTS cell viability counter screen in human keratinocytes (AID 1919968; active = well fitted cell-killing curve with a large enough effect in the repeat runs; also: nearly all actives have a fitted effect of over 55% in size). The settings on record: KeratinoSens HaCaT ARE cells viability, CellTiter-Fluor, 24 h; series mostly up to 92.4 µM; activity change, negative = cytotoxicity: at the top concentration. A digest of the protocol: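 Viability counter-screen: KeratinoSens reporter cells, DMSO-delivered compounds, 23 h at 37 C, CellTiter-Fluor fluorescence.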
(In qHTS, concentration-response curves come from the screen itself.)
Turning to `CC[C@@H](CO)NC(=O)[C@@H]1C=C2c3cccc4[nH]cc(c34)C[C@H]2N(C)C1`, the “activity change, negative = cytotoxicity” value is 1.26% [at 42.5 µM] (inactive). The same measure, in the same setting: as for `CC(C)C(=O)Cl`, the figure is 5.97% (inactive). Consider `CN(C)c1ccc(N)cc1`, for which the Potency is 29.9 µM (active). `CCOc1ccc(C(C)(C)COCc2cccc(Oc3ccccc3)c2)cc1`: the “activity change, negative = cytotoxicity” value was 21.4% (inactive).

Turning to `O=[Se]=O`, the “activity change, negative = cytotoxicity” value was 5.58% [at 42.5 µM] (inactive). Take `CCOCn1c(-c2ccc(Cl)cc2)c(C#N)c(Br)c1C(F)(F)F`: the Potency was 34.4 µM (active). Consider `O=C(N[C@H]1N=C(c2ccccc2F)c2cccc3c2N(CC3)C1=O)c1cc2ccccc2[nH]1`, for which the “activity change, negative = cytotoxicity” value is 7.37% [at 42.5 µM] (inactive). In the case of `N#Cc1cc(I)c(O)c(I)c1`, the “activity change, negative = cytotoxicity” value was -18.2% (inactive). Regarding `CCC1(C2=NCCN2)Cc2ccccc2O1` (stereo unspecified), the “activity change, negative = cytotoxicity” value was 2.67% [at 42.5 µM] (inactive). On the same count and under the same terms, then `ClSC(Cl)(Cl)Cl`, with 4.24% (inactive); and `CCOP(=S)(OCC)Oc1cc(C)nc(N(CC)CC)n1`, with 23.7% (inactive). The same measure, in the same setting: as for `Nc1ccc2c(c1)Cc1ccccc1-2`, the figure is 10.2% (inactive); as for `C[C@@H]1CC2=CC(=O)CC[C@@H]2[C@H]2CC[C@@]3(C)[C@@H](CC[C@]3(C)O)[C@@H]21`, 3.02% [at 42.5 µM] (inactive); as for `COC(=O)c1ccccc1S(=O)(=O)NC(=O)N(C)c1nc(C)nc(OC)n1`, -2.34% (inactive). Turning to `CC(Cc1ccccc1)NCc1ccccc1Cl` (stereo unspecified), the “activity change, negative = cytotoxicity” value was 5.95% [at 42.5 µM] (inactive). The same measure, in the same setting: then `CC(C)(C)c1ccc(CSc2cnn(C(C)(C)C)c(=O)c2Cl)cc1`, with -11.6% (inactive); and `CNN`, with 0.454% (inactive); and `C=C1C[C@@H]2[C@H](CC[C@]3(C)C(=O)CC[C@@H]23)[C@@]2(C)C=CC(=O)C=C12`, with 4.02% [at 42.5 µM] (inactive). The same measure, in the same setting: as for `C=CCOC(C)=O`, the figure is 5.67% (inactive). With `Cc1ccc(-c2c(Cl)nc(C#N)n2S(=O)(=O)N(C)C)cc1`, the Potency was 15.3 µM (active). Turning to `FC(F)OC(F)(F)C(F)Cl` (stereo unspecified), the “activity change, negative = cytotoxicity” value was 1.97% (inactive).

The nature of another assay: Nuclear factor erythroid 2-related factor 2/antioxidant responsive element (Nrf2/ARE) small molecule agonists: luciferase reporter gene qHTS assay in human keratinocytes (AID 1919969). Also: nearly all actives have a fitted effect of over 35% in size. As to conditions: KeratinoSens HaCaT ARE-luciferase, luminescence, 24 h; series mostly up to 92.4 µM; activity, positive = activation: at the top concentration.
For the compound `C=COC(C)=O`, the “activity, positive = activation” value was 0.283% (inactive). Consider `CCCCCl`, for which the “activity, positive = activation” value was -11.4% (inactive). Same read-out and setting: as for `OC(c1ccc(F)cc1)(c1cncnc1)c1ccccc1Cl` (stereo unspecified), the figure is -10% (inactive); as for `CCOC(=O)OC1=C(c2cc(C)ccc2C)C(=O)NC12CCC(OC)CC2` (stereo unspecified), -9.12% (inactive). For `NNCCO`, the “activity, positive = activation” value is -3.63% (inactive). Still for that read-out and setting: then `C[N+]1(C)[C@@H]2CC[C@H]1CC(OC(=O)C(CO)c1ccccc1)C2` (stereo partly specified), with 0.473% [at 42.5 µM] (inactive).

Regarding `O=CC(Br)(Br)Br`, the Potency was 3.05 µM (active). Consider `Nc1c(Br)cc(Br)c2c1C(=O)c1ccccc1C2=O`, for which the activity, positive = activation was 4.98% [at 19 µM] (inactive).

Turning to `O=S(=O)(Cl)c1ccccc1`, the “activity, positive = activation” value was -4.04% (inactive).

Take `Cc1nnc2n1-c1sc(CCC(=O)N3CCOCC3)cc1C(c1ccccc1Cl)=NC2`: the “activity, positive = activation” value is -2.33% [at 42.5 µM] (inactive).

On to `O=Cc1ccc2c(c1)OCO2`, for which the “activity, positive = activation” value was -10.6% (inactive). Take `CCN(CC)C(=S)[S-].CCN(CC)C(=S)[S-].[Zn+2]`: the Potency was 2.41 µM (active). As to `CC(Oc1cccc(Cl)c1)C(=O)O` (stereo unspecified), the “activity, positive = activation” value is -3.21% (inactive). On the same count and under the same terms, as for `N#CC(CCc1ccc(Cl)cc1)(Cn1cncn1)c1ccccc1` (stereo unspecified), the figure is 23.9% (inactive). Consider `CCCSP(=S)(OCC)Oc1ccc(Cl)cc1Cl` (stereo unspecified), for which the Potency is 61.1 µM (active). For `CCC(CC)(CNC(=O)CCCO)c1cccc(OC)c1`, the “activity, positive = activation” value is -3.41% [at 42.5 µM] (inactive). As for `CC(C)(C)c1cc([N+](=O)[O-])cc([N+](=O)[O-])c1O`, the Potency was 30.5 µM (active).

On to `Cc1cnc2c(C(=O)O)c(Cl)ccc2c1`, for which the “activity, positive = activation” value is -9.13% (inactive). As to `CC[C@H](C)[C@H]1O[C@]2(C=C[C@@H]1C)C[C@@H]1C[C@@H](C/C=C(\C)[C@@H](O[C@H]3C[C@H](OC)[C@@H](O[C@H]4C[C@H](OC)[C@@H](O)[C@H](C)O4)[C@H](C)O3)[C@@H](C)/C=C/C=C3\CO[C@@H]4[C@H](O)C(C)=C[C@@H](C(=O)O1)[C@]34O)O2`, the “activity, positive = activation” value was -43.8% [at 42.5 µM] (inactive). Same read-out and setting: then `CC[C@@H](CO)NC(=O)[C@@H]1C=C2c3cccc4[nH]cc(c34)C[C@H]2N(C)C1`, with 1.24% [at 42.5 µM] (inactive). On to `CC(C)C(=O)Cl`, for which the “activity, positive = activation” value was -4.36% (inactive).

Take `CN(C)c1ccc(N)cc1`: the Potency was 8.42 µM (active). As for `CCOc1ccc(C(C)(C)COCc2cccc(Oc3ccccc3)c2)cc1`, the “activity, positive = activation” value is 5.38% (inactive).

As to `O=[Se]=O`, the “activity, positive = activation” value was 0.15% [at 42.5 µM] (inactive). Turning to `CCOCn1c(-c2ccc(Cl)cc2)c(C#N)c(Br)c1C(F)(F)F`, the Potency is 24.3 µM (active). `O=C(N[C@H]1N=C(c2ccccc2F)c2cccc3c2N(CC3)C1=O)c1cc2ccccc2[nH]1`: the “activity, positive = activation” value is -11.8% [at 42.5 µM] (inactive). Same read-out and setting: then `N#Cc1cc(I)c(O)c(I)c1`, with 0.235% (inactive); and `CCC1(C2=NCCN2)Cc2ccccc2O1` (stereo unspecified), with -3.45% [at 42.5 µM] (inactive).

Consider `ClSC(Cl)(Cl)Cl`, for which the “activity, positive = activation” value was 1.11% (inactive). For `CCOP(=S)(OCC)Oc1cc(C)nc(N(CC)CC)n1`, the “activity, positive = activation” value is 14.2% (inactive). Still for that read-out and setting: then `Nc1ccc2c(c1)Cc1ccccc1-2`, with 7.43% (inactive). Same read-out and setting: then `C[C@@H]1CC2=CC(=O)CC[C@@H]2[C@H]2CC[C@@]3(C)[C@@H](CC[C@]3(C)O)[C@@H]21`, with 6.54% [at 42.5 µM] (inactive). Same read-out and setting: as for `COC(=O)c1ccccc1S(=O)(=O)NC(=O)N(C)c1nc(C)nc(OC)n1`, the figure is -1.55% (inactive). As to `CC(Cc1ccccc1)NCc1ccccc1Cl` (stereo unspecified), the “activity, positive = activation” value was 25.1% [at 42.5 µM] (inactive).

For `CC(C)(C)c1ccc(CSc2cnn(C(C)(C)C)c(=O)c2Cl)cc1`, the “activity, positive = activation” value was -3.59% (inactive).
